About 21,000 targets were measured; listed, in parts, are those with the largest changes and a random draw of the rest.
Compound: Cc1cc(ccc1-c1ccccc1)C(=O)N1CCCN(CC1)C(=O)CCl [compound 10]
Test: probe-labelled cysteine peptide fold change vs DMSO (competition) (log2 fold change); higher = less target engagement (more negative = stronger competition)
Conditions: THP-1, incubation time: 4 h
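Also: competitive profiling in live THP-1 cells: cysteine peptides tagged with an iodoacetamide desthiobiotin (IA-DTB) probe, intensity after compound treatment relative to DMSO-treated cells.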

Chain of UniProt Q9BSF8 (Q9BSF8 whole entry, looked up): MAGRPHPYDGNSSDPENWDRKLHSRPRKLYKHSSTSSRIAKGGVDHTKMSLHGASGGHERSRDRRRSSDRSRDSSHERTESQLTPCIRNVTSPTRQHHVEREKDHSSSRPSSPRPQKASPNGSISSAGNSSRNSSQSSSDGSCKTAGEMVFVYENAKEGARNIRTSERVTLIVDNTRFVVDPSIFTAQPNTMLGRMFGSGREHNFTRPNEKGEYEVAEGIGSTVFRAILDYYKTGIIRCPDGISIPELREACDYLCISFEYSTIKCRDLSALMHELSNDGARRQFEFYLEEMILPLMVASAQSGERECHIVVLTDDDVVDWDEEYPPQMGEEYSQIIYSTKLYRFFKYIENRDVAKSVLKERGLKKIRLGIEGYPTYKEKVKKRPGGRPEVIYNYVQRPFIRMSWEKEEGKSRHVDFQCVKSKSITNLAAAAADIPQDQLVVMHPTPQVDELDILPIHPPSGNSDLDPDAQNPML
Chain of UniProt P23528 (P23528 whole entry, looked up): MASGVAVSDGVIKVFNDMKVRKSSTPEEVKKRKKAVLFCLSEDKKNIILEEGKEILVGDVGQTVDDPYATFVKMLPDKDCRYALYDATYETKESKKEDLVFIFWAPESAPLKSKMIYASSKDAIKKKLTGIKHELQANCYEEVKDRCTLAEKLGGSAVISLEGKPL
Chain of UniProt Q9HC52 (Q9HC52 whole entry, looked up): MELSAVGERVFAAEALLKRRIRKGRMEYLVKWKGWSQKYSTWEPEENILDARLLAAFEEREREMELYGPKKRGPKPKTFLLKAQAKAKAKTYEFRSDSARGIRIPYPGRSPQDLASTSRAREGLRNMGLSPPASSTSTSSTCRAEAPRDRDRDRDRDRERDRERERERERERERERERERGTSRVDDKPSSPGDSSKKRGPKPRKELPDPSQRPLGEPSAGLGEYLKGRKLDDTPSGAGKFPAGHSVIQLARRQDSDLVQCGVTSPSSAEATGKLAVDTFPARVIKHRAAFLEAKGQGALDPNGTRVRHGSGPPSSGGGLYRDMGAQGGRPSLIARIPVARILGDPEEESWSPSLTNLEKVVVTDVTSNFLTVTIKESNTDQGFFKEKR
Chain of UniProt Q14137 (Q14137 whole entry, looked up): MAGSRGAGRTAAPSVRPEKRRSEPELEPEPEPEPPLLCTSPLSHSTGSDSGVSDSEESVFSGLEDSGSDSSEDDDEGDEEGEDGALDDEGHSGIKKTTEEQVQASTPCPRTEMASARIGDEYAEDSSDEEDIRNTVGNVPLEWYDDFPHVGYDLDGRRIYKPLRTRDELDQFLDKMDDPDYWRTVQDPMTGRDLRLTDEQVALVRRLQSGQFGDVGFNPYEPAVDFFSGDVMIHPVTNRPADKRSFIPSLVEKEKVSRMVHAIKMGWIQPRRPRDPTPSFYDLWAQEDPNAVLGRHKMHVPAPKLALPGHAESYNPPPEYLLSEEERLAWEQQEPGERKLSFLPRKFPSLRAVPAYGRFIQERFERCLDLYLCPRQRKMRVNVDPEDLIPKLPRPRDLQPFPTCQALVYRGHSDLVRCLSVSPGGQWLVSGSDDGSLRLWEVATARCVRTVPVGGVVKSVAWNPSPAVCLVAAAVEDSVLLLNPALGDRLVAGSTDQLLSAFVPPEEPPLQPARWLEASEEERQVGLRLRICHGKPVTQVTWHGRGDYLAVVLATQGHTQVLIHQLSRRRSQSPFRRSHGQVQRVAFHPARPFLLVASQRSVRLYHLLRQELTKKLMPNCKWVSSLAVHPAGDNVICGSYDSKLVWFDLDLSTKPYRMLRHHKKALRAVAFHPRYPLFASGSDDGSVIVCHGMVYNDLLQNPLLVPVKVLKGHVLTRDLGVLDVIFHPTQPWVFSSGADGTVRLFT
Chain of UniProt O95319 (O95319 whole entry, looked up): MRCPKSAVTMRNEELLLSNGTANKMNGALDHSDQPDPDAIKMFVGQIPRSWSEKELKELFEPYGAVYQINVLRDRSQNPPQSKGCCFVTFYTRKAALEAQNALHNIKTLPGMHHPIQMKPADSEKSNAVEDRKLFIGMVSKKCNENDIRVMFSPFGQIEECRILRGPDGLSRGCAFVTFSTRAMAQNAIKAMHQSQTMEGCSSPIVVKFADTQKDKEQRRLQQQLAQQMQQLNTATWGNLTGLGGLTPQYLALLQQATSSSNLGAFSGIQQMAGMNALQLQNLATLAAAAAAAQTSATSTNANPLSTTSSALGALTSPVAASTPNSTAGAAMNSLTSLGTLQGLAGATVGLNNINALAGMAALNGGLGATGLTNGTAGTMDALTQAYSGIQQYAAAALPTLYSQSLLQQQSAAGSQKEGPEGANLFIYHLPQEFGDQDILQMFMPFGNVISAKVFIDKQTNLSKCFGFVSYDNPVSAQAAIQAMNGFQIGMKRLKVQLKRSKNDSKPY
Chain of UniProt Q9H257 (Q9H257 whole entry, looked up): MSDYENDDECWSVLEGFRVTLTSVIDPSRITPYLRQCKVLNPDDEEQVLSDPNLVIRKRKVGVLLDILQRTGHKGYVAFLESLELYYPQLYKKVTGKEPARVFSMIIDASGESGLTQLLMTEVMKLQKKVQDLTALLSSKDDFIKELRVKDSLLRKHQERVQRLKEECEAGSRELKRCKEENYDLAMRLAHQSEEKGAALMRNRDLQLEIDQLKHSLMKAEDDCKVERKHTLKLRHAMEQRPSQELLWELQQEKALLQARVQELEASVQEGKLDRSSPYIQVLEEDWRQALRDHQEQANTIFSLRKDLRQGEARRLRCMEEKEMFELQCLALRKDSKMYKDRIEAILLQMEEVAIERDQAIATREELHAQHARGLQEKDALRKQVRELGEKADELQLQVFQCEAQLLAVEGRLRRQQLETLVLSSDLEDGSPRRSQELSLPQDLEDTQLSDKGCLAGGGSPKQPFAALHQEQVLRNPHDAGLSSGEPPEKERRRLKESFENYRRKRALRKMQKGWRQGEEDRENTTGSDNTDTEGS
Chain of UniProt Q8NFJ8 (Q8NFJ8 whole entry): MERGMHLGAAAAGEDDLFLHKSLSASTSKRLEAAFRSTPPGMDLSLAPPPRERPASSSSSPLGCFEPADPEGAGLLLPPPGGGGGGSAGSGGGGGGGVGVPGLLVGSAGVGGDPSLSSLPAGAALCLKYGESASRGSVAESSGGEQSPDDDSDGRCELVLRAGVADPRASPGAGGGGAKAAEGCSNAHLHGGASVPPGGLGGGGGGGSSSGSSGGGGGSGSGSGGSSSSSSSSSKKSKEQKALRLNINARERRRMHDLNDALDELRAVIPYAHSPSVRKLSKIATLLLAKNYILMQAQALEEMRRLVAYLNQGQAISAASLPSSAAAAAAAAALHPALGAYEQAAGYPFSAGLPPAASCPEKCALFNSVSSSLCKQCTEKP
Chain of UniProt O75419 (O75419 whole entry, looked up): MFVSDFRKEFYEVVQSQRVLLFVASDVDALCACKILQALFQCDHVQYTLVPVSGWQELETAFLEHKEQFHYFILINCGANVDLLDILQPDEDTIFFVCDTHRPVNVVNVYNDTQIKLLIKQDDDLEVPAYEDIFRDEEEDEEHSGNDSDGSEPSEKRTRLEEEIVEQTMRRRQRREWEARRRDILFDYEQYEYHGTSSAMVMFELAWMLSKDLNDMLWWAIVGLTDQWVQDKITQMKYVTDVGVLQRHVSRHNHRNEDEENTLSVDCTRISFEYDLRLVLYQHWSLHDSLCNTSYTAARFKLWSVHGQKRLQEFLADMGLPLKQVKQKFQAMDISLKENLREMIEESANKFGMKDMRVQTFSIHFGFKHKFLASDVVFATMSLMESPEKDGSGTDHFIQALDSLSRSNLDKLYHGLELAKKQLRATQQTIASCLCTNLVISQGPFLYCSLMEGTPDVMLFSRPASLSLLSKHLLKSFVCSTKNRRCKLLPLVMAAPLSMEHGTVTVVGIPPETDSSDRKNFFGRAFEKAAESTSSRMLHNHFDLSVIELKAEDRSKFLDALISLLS
Chain of UniProt Q86X55 (Q86X55 whole entry, looked up): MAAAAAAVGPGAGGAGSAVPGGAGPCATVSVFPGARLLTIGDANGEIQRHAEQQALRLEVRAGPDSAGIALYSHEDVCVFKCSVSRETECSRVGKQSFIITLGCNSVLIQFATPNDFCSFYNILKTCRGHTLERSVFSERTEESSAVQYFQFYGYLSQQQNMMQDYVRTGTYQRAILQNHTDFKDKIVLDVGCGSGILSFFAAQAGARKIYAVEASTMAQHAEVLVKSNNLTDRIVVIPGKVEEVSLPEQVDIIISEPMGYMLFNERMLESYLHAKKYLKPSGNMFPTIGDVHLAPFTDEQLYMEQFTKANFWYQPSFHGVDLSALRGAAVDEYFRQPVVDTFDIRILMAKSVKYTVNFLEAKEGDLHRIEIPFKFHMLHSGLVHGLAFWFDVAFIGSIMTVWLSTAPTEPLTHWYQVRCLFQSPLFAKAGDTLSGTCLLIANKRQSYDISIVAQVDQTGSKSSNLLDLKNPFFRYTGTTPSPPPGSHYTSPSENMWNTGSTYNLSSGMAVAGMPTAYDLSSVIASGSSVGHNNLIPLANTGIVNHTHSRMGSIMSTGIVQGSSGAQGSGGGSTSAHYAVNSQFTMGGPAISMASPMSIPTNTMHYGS
Chain of UniProt Q00535 (Q00535 whole entry, looked up): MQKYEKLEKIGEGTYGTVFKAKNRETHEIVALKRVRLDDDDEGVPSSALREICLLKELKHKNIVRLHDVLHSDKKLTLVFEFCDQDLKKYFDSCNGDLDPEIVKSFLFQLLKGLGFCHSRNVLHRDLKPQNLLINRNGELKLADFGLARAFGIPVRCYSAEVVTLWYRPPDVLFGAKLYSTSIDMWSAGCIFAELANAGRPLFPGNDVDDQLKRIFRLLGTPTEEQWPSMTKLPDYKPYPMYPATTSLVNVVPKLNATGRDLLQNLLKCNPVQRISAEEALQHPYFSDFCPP
Chain of UniProt P83916 (P83916 whole entry, looked up): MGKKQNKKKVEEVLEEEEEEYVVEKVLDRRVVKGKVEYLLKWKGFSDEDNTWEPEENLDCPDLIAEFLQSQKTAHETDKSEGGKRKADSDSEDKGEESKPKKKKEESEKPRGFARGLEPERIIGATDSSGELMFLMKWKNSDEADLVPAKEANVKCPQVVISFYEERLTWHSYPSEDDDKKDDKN

Target | probe-labelled cysteine peptide fold change (10 µM) | probe-labelled cysteine peptide fold change (50 µM)
CBX1_P83916_156_CPQVVISFYEER (UniProt P83916) | 0.121 | -0.00934
CASP10_Q92851_169_IDEDNLTCLEDLCK (UniProt Q92851) | -0.0609 | 0.0728
BIRC6_Q9NR09_3773_TAIENATVAFFLQCISCHPNNQK (UniProt Q9NR09) | 0.213 | 0.136
CAND1_Q86VP6_802_CVAALTR (UniProt Q86VP6) | 0.211 | -0.156
CEP192_Q8TEP8_1562_APVEVAPCADVVTR (UniProt Q8TEP8) | -0.611 | -0.285
BRD1_O95696_294_TDDDRWGHVVCALWIPEVGFANTVFIEPIDGVR (UniProt O95696) | -0.0156 | 0.0676
CDK5_Q00535_117_GLGFCHSR (UniProt Q00535) | 0.00449 | 0.158
CELF2_O95319_174_GCAFVTFSTR (UniProt O95319) | 0.0275 | 0.0429
CELF1_Q92879_119_CTENDIR (UniProt Q92879) | 0.0497 | 0.276
CARD9_Q9H257_402_ADELQLQVFQCEAQLLAVEGR (UniProt Q9H257) | 0.18 | 0.639
CENPF_P49454_339_CRDELVR (UniProt P49454) | 0.481 | 0.506
BRIX1_Q8TDN6_52_RHATAEEVEEEERDRIPGPVCK (UniProt Q8TDN6) | -0.278 | -0.296
C17orf75_Q9HAS0_265_FLSVASLQGLIHEGTMTSLCMAMTEEQHK (UniProt Q9HAS0) | 0.0249 | -0.756
BRAP_Q7Z569_47_TTLASAVACLEGK (UniProt Q7Z569) | -0.252 | -0.245
CARM1_Q86X55_438_AGDTLSGTCLLIANK (UniProt Q86X55) | 0.0534 | 0.146
BTBD10_Q9BSF8_86_TESQLTPCIR (UniProt Q9BSF8) | -0.608 | -1.07
AVEN_Q9NQS1_169_EWDSEASCPK (UniProt Q9NQS1) | -0.857 | -2.39
CHORDC1_Q9UHD1_86_ELCELK (UniProt Q9UHD1) | -0.0657 | 0.205
CHPF_Q8IZ52_243_YCHGGFGVLLSR (UniProt Q8IZ52) | -0.176 | 0.255

Target | probe-labelled cysteine peptide fold change (10 µM) | probe-labelled cysteine peptide fold change (50 µM)
CDC42_P60953_105_EKWVPEITHHCPK (UniProt P60953) | -0.508 | -0.929
CDC45_O75419_267_HNHRNEDEENTLSVDCTR (UniProt O75419) | 0.0632 | -0.279
BCKDHB_P21953_361_VCGYDTPFPHIFEPFYIPDK (UniProt P21953) | -0.0395 | 0.155
CAMK2B_Q13554_116_EYYSEADASHCIQQILEAVLHCHQMGVVHR (UniProt Q13554) | -0.0191 | 0.141
BOP1_Q14137_108_TTEEQVQASTPCPR (UniProt Q14137) | -0.185 | -0.638
CCAR2_Q8N163_515_RNAETPEATTQQETDTDLPEAPPPPLEPAVIARPGCVNLSLHGIVEDR (UniProt Q8N163) | 0.107 | -0.245
BHLHE22_Q8NFJ8_156_GSVAESSGGEQSPDDDSDGRCELVLR (UniProt Q8NFJ8) | -0.393 | -0.217
CBX8_Q9HC52_142_NMGLSPPASSTSTSSTCR (UniProt Q9HC52) | -0.187 | -0.373
CBX4_O00257_185_EAPSPTCPDLGAK (UniProt O00257) | -0.129 | -0.0437
CHORDC1_Q9UHD1_59_RTTDFSDFLSIVGCTK (UniProt Q9UHD1) | -0.167 | -0.292
CBR1_P16152_226_ILLNACCPGWVR (UniProt P16152) | -0.103 | -0.297
CEPT1_Q9Y6K0_30_CGDSHPESPVGFGHMSTTGCVLNK (UniProt Q9Y6K0) | -2.38 | -2.51
CFL1_P23528_39_AVLFCLSEDK (UniProt P23528) | 0.0825 | 0.0485
CEP170_Q5SW79_30_EMIFVGRDDCELMLQSR (UniProt Q5SW79) | -0.075 | 0.0343
CAD_P27708_2161_FGSTQEYEACFGQFILTPHIMTR (UniProt P27708) | 0.0378 | 0.111
CBR1_P16152_122_DVCTELLPLIK (UniProt P16152) | 0.109 | 0.509
CASP2_P42575_30_ILGVCGMHPHHQETLKK (UniProt P42575) | -0.432 | -1.14
CEPT1_Q9Y6K0_11+30_CGDSHPESPVGFGHMSTTGCVLNK (UniProt Q9Y6K0) | -1.98 | -2.17

— the supplement of paper PMC12067093, “Discovery and optimisation of a covalent ligand for TRIM25 and its application to targeted protein ubiquitination” (Chemical Science, 2025)
